37 compounds from PubChem BioAssay (NCI) can be followed below.

“And” between values parts separate entries of the source, which are not always exact repeats. Equal values may be shown once. Compounds without any hit were thinned out: in the full panel of roughly 83,000, 20% have a hit.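 Values shown are percent growth following 48 h exposure of cells in 96-well plates to a single concentration of compound; below 10 was considered active.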 Values without a mark were called inactive. The source made the active and inactive calls.

The subject of the first assay is MDA-MB-231 breast. In words: NCI-60 one-dose screen, 48 h (100 = growth as untreated, 0 = no growth, -100 = all killed). The note with it: 10 µM unless noted.
Turning to `O=C(O)C(Br)CBr` (configuration not stated), the growth is 126%.

In the case of `COC(=O)CCP(CCC(=O)OC)c1ccccc1`, the growth is 117%.

Take `COc1ccc(N)cc1N`: the growth is 99%.

Turning to `CC1=C(C)C(=O)O[C@@H]([C@](C)(O)[C@]2(O)CC[C@@]3(O)[C@@H]4C[C@H]5O[C@]56CC=CC(=O)[C@]6(C)[C@H]4CC[C@]23C)C1`, the growth is 30.3%.

As for `COc1ccc(N)cc1OC`, the growth is 87.1%.

Turning to `O=C(O)c1ccc(=O)[nH]c1`, the growth was 102% and 104%.

As to `O=S(=O)(F)c1cccc(Cl)c1C[P+](c1ccccc1)(c1ccccc1)c1ccccc1`, the growth was 98.6%.

In the case of `O=[N+]([O-])c1c(Cl)cc(Cl)c([N+](=O)[O-])c1Cl`, the growth was 110%.

Take `O=C(O)CNCP(=O)(O)O`: the growth is 117%.

For the compound `CCCCOC(N)=O`, the growth was 109%.

As to `c1ccc(CCN2CCCCC2)nc1`, the growth is 97.8%.

Regarding `O=[N+]([O-])c1cc(Br)c(O)c(Br)c1`, the growth was 103%.

As for `OCCN=Cc1c[nH]c2ccccc12`, the growth was 68.6%.

Turning to `CC1=C2[C@H]3OC(=O)[C@@H](C)[C@@H]3CC[C@@]2(C)C=CC1=O`, the growth was 112%.

On to `CCOC(=O)c1ccccc1C(=O)OCC`, for which the growth is 93.3%.

Take `CC(Oc1ccc(-c2ccccc2)cc1)C(=O)O` (configuration not stated): the growth was 108%.

Regarding `O=[N+]([O-])c1ccc(CI)cc1`, the growth was 102%.

`CN1[C@@H](CC(=O)c2ccccc2)CCC[C@H]1CC(=O)c1ccccc1`: the growth is 111%.

`Cc1cc[n+](CCc2ccccc2)cc1`: the growth is 115% and 117%.

On to `CN1C2CCC1[C@@H](COC(=O)c1ccccc1)[C@@H](O)C2` (some centres not stated), for which the growth was 103%.

As for `O=C1NC(=O)C(=C/C=C/c2ccccc2)C(=O)N1`, the growth is 3.87% (active).

Take `COC(=O)C1=CO[C@@H](C)[C@@H]2CN3CCc4c([nH]c5cc(OC)ccc45)[C@@H]3C[C@H]12`: the growth is 97.2%.

As to `NC1CN2CCC1CC2` (configuration not stated), the growth is 98.3%.

As to `C=CC1CN2CCC1CC2C(O)c1ccnc2ccccc12` (configuration not stated), the growth was 125%.

In the case of `COC12CC3C4=CCOC5CC(=O)N6c7ccccc7C1(CCN2C4)C6C53` (configuration not stated), the growth was 106%.

As for `CC1(C)CN=C(NN=C(/C=C/c2ccc(C(F)(F)F)cc2)/C=C/c2ccc(C(F)(F)F)cc2)NC1`, the growth is -83.1% (active).

With `CCCn1cc2c3c(cccc31)[C@H]1C[C@@H](C)CN(C)[C@@H]1C2`, the growth was 78.3%.

As for `COc1cc(-c2ccc(N)c(OC)c2)ccc1N`, the growth is 103%.

Turning to `O=C(O)c1cc([N+](=O)[O-])cc([N+](=O)[O-])c1`, the growth was 120%.

For the compound `ClCc1ccc(Cl)c(Cl)c1`, the growth was 108%.

`NC(=O)Oc1cc(OC(N)=O)cc(N(CCCl)CCCl)c1`: the growth was 97.9%.

In another assay the test system is RXF 393 renal. The description is as above. The note with it: 10 µM unless noted.
Take `COC(=O)CCP(CCC(=O)OC)c1ccccc1`: the growth is 108%.

Regarding `COc1ccc(N)cc1OC`, the growth is 125%.

With `O=[N+]([O-])c1c(Cl)cc(Cl)c([N+](=O)[O-])c1Cl`, the growth was 131%.

Consider `O=C(O)CNCP(=O)(O)O`, for which the growth is 121%.

In the case of `c1ccc(CCN2CCCCC2)nc1`, the growth was 114%.

In the case of `O=[N+]([O-])c1cc(Br)c(O)c(Br)c1`, the growth is 90.2%.

As to `OCCN=Cc1c[nH]c2ccccc12`, the growth is 118%.

Consider `CCOC(=O)c1ccccc1C(=O)OCC`, for which the growth is 121%.

In the case of `CN1[C@@H](CC(=O)c2ccccc2)CCC[C@H]1CC(=O)c1ccccc1`, the growth was 119%.

`O=S1(=O)OCCO1`: the growth was 103%.

As to `O=C1NC(=O)C(=C/C=C/c2ccccc2)C(=O)N1`, the growth is -91.5% (active).

Take `Cc1cc(N)ccc1N`: the growth is 103%.

Consider `COC(=O)C1=CO[C@@H](C)[C@@H]2CN3CCc4c([nH]c5cc(OC)ccc45)[C@@H]3C[C@H]12`, for which the growth was 115%.

With `NC1CN2CCC1CC2` (configuration not stated), the growth was 103%.

For the compound `Cc1ccc(C(=O)O[C@H](C(=O)O)[C@H](OC(=O)c2ccc(C)cc2)C(=O)O)cc1`, the growth is 115%.

In the case of `COC12CC3C4=CCOC5CC(=O)N6c7ccccc7C1(CCN2C4)C6C53` (configuration not stated), the growth was 129%.

In the case of `CC1=CC(=O)CCC12CCOC2=O` (configuration not stated), the growth is 108%.

Take `CCCn1cc2c3c(cccc31)[C@H]1C[C@@H](C)CN(C)[C@@H]1C2`: the growth was 86.6%.

Turning to `CCC(=O)C(CC(C)[N+](C)(C)C)(c1ccccc1)c1ccccc1` (configuration not stated), the growth was 104%.

For `CNC(=O)CCl`, the growth is 110%.

Another assay deals with SF-268 CNS. Described as above. The note with it: 10 µM unless noted.
`O=C(O)C(Br)CBr` (configuration not stated): the growth is 103%.

Regarding `COC(=O)CCP(CCC(=O)OC)c1ccccc1`, the growth was 103%.

As to `COc1ccc(N)cc1N`, the growth is 128%.

In the case of `CC1=C(C)C(=O)O[C@@H]([C@](C)(O)[C@]2(O)CC[C@@]3(O)[C@@H]4C[C@H]5O[C@]56CC=CC(=O)[C@]6(C)[C@H]4CC[C@]23C)C1`, the growth was -22.6% (active).

In the case of `COc1ccc(N)cc1OC`, the growth was 106%.

With `O=C(O)c1ccc(=O)[nH]c1`, the growth is 101% and 104%.

Take `O=S(=O)(F)c1cccc(Cl)c1C[P+](c1ccccc1)(c1ccccc1)c1ccccc1`: the growth is 105%.

As to `O=[N+]([O-])c1c(Cl)cc(Cl)c([N+](=O)[O-])c1Cl`, the growth was 96%.

As for `O=C(O)CNCP(=O)(O)O`, the growth is 113%.

As for `CCCCOC(N)=O`, the growth was 104%.

For `c1ccc(CCN2CCCCC2)nc1`, the growth is 103%.

Regarding `OCCN=Cc1c[nH]c2ccccc12`, the growth is 107%.

As to `CC1=C2[C@H]3OC(=O)[C@@H](C)[C@@H]3CC[C@@]2(C)C=CC1=O`, the growth is 107%.

Turning to `CCOC(=O)c1ccccc1C(=O)OCC`, the growth was 110%.

For the compound `CC(Oc1ccc(-c2ccccc2)cc1)C(=O)O` (configuration not stated), the growth was 105%.

As to `O=[N+]([O-])c1ccc(CI)cc1`, the growth was 84%.

With `CN1[C@@H](CC(=O)c2ccccc2)CCC[C@H]1CC(=O)c1ccccc1`, the growth is 102%.

`O=S1(=O)OCCO1`: the growth is 98.2%.

Regarding `Cc1cc[n+](CCc2ccccc2)cc1`, the growth is 98.6% and 108%.

Consider `CN1C2CCC1[C@@H](COC(=O)c1ccccc1)[C@@H](O)C2` (some centres not stated), for which the growth is 108%.

`O=C1NC(=O)C(=C/C=C/c2ccccc2)C(=O)N1`: the growth is 30%.

Turning to `Cc1cc(N)ccc1N`, the growth was 103%.

For `COC(=O)C1=CO[C@@H](C)[C@@H]2CN3CCc4c([nH]c5cc(OC)ccc45)[C@@H]3C[C@H]12`, the growth is 98.6%.

With `NC1CN2CCC1CC2` (configuration not stated), the growth is 97.2%.

With `Cc1ccc(C(=O)O[C@H](C(=O)O)[C@H](OC(=O)c2ccc(C)cc2)C(=O)O)cc1`, the growth is 105%.

For `C=CC1CN2CCC1CC2C(O)c1ccnc2ccccc12` (configuration not stated), the growth was 120%.

Take `COC12CC3C4=CCOC5CC(=O)N6c7ccccc7C1(CCN2C4)C6C53` (configuration not stated): the growth is 111%.

Take `CC1(C)CN=C(NN=C(/C=C/c2ccc(C(F)(F)F)cc2)/C=C/c2ccc(C(F)(F)F)cc2)NC1`: the growth is -34.5% (active).

As for `CC1=CC(=O)CCC12CCOC2=O` (configuration not stated), the growth was 103%.

On to `CCCn1cc2c3c(cccc31)[C@H]1C[C@@H](C)CN(C)[C@@H]1C2`, for which the growth is 94.8%.

With `COc1cc(-c2ccc(N)c(OC)c2)ccc1N`, the growth is 103%.

Regarding `O=C(O)c1cc([N+](=O)[O-])cc([N+](=O)[O-])c1`, the growth was 97%.

For the compound `ClCc1ccc(Cl)c(Cl)c1`, the growth was 101%.

In the case of `NC(=O)Oc1cc(OC(N)=O)cc(N(CCCl)CCCl)c1`, the growth is 39.7%.

In the case of `CCC(=O)C(CC(C)[N+](C)(C)C)(c1ccccc1)c1ccccc1` (configuration not stated), the growth is 103%.

Turning to `CNC(=O)CCl`, the growth is 104%.
